About 14,000 (4.5%) of roughly 310,000 compounds showed an effect of 50% or more. Effects have a minus sign here. For the sample, strong results were picked, then their nearest neighbours and some compounds at random.
target: human ether-à-go-go-related gene (hERG) potassium channel (human, UniProt Q12809); test: primary screen, population patch clamp on CHO cells stably expressing hERG; higher = less effect of the substance
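Further: peak tail current of the secondary pulse compared with the same well before compound.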

Sequence of human ether-à-go-go-related gene (hERG) potassium channel (Q12809 whole entry, looked up): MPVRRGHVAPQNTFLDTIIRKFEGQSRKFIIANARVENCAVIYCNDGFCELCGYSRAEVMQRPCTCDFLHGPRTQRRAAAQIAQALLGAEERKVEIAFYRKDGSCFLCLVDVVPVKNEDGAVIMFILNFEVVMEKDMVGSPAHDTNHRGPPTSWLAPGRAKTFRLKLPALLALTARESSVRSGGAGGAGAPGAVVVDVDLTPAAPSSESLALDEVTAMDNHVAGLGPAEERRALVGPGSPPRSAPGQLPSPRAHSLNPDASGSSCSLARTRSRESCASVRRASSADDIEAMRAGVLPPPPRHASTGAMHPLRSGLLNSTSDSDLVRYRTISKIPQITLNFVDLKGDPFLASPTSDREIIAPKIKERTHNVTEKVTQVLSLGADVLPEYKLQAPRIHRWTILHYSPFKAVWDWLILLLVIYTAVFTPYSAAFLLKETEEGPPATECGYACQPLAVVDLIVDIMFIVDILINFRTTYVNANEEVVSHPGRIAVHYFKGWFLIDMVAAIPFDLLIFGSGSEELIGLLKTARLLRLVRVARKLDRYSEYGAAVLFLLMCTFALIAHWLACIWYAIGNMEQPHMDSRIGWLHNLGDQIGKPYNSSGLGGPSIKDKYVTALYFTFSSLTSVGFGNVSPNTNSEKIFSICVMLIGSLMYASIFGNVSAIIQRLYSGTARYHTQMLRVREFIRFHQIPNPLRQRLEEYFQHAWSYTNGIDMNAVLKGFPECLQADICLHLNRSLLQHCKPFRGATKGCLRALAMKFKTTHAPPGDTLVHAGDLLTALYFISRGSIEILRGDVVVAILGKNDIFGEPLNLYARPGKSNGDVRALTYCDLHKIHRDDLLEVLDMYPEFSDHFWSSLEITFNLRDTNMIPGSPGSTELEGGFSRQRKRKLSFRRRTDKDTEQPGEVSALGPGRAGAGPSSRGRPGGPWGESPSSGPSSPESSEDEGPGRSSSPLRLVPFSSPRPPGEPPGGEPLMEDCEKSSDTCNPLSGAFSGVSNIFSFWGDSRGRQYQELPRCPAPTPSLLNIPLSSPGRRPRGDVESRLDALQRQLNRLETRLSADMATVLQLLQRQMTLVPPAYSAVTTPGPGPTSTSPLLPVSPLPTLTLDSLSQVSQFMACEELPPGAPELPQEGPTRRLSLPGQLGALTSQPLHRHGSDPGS

Row | SMILES | hERG current change (%, negative = inhibition) at 10uM
1 | CCc1sc(C(=O)NCc2ccccc2)cc1C | -9.06%
2 | Cl.O=[N+]([O-])c1cc(CN(CCO)CCO)ccc1O | -2.79%
3 | Cc1ccc(CNC(=O)CCC2CCCN(C(=O)c3ccc4c(c3)OCO4)C2)o1 (stereo not drawn) | -20.5%
4 | NC(=O)C1CCN(CC(=O)Nc2ccccc2Sc2ccc(Cl)cc2)CC1 | -53.7%
5 | COc1cc(NC(=O)C2CCC(CNc3c(N4CCC(C)CC4)c(=O)c3=O)CC2)cc(OC)c1 (stereo not drawn) | 16.7%
6 | COc1ccc(OC)c(CN2CCC(Cc3ccccc3)CC2)c1.O=C(O)C(=O)O | -69.4%
7 | CCCCC1=CC2=CC(=O)C(C)(OC(=O)CC)C(=O)C2=CN1CCc1ccc(Br)cc1 (stereo not drawn) | -58.9%
8 | O=C(NCc1ccccc1)N1CCC(CO)(Cc2cccc(F)c2)CC1 | -12.8%
9 | Cc1ccc(C)c(S(=O)(=O)NCc2ccc(C(=O)N3CCN(c4ccccc4)CC3)cc2)c1 | -3.21%
10 | CC(C(=O)Nc1cccc(Br)c1)c1ccc([N+](=O)[O-])cc1 (stereo not drawn) | -47.3%
11 | O=c1c2ccccc2nc2n1C(CSc1ccc(F)cc1)CS2 (stereo not drawn) | -33.3%
12 | O=C(Nc1cccnc1Cl)c1ccc(S(=O)(=O)N2CCCCCC2)cc1 | -8.39%
13 | Cc1scc(C(=O)N/N=C/c2ccco2)c1C | 2.52%
14 | Oc1ccc(C=NCCc2ccccc2)cc1 | 10.2%
15 | Cc1cccc(NC(=S)NC2CCSc3ccccc32)c1 (stereo not drawn) | 14.5%
16 | CC(=O)Nc1cccc(-c2nnc3c4ccccc4c(C)nn23)c1 | -0.564%
17 | COc1cccc(N(CC(=O)NC2CCCCC2)C(=O)CCCC(=O)Nc2ccccn2)c1 | 13.2%
18 | N#Cc1ccccc1S(=O)(=O)N1CCN(C(=O)c2cn(-c3ccccc3)nc2-c2cccnc2)CC1 | -48%
19 | Cc1c(C)c2ccc(OC(C)C(=O)N3CC[C@@]4(O)CCCC[C@H]4C3)cc2oc1=O (stereo partly drawn) | -11.2%
20 | Cc1nc(NCc2cccnc2)c2c3c(sc2n1)CCCC3 | -70.2%
21 | CCN(Cc1ccc(OC)c(COC)c1)CC1CCCN(CCc2cccc(OC)c2)C1 (stereo not drawn) | -26.3%
22 | Cc1oc2c(O)c(O)ccc2c(=O)c1-c1ccc(Cl)cc1 | -11.3%

Row | SMILES | hERG current change (%, negative = inhibition) at 10uM
23 | COc1ccc(C(=O)/C=C/c2cccs2)c(OC(=O)c2cccc([N+](=O)[O-])c2)c1 | 5.34%
24 | CC(NC(=O)C(C)N1CCN(Cc2ccccc2)CC1)c1ccc(F)cc1 (stereo not drawn) | 5.35%
25 | Cc1ccccc1C(=O)N1CCC(C(=O)Nc2cccc(F)c2)CC1 | -3.49%
26 | CC1(C)NC(=O)N(CCCCOc2cccc(C(F)(F)F)c2)C1=O | -6.92%
27 | O=C1NC(=O)C(CCc2ccncc2)(Cc2ccc3c(c2)OCO3)C(=O)N1CCc1ccccc1 (stereo not drawn) | -32.5%
28 | CCOCCCn1c(=O)c(NC(=O)c2ccc(OCC)cc2)c2n(c1=S)CCCCC2 | -27.8%
29 | COCCN(CCOC)S(=O)(=O)c1ccc(OC)cc1 | 8.79%
30 | CCn1ccnc1CN(C)C(=O)C1CCC(=O)N(CCc2cccc(F)c2)C1 (stereo not drawn) | -50.7%
31 | COC(=O)C1=C(c2ccc(S(C)(=O)=O)cc2)C[C@@H]2CC[C@H]1N2C(=O)NCCNC(C)=O | 14.6%
32 | O=c1c2c(-c3ccc([N+](=O)[O-])cc3)csc2nc2n1CCC2 | -77.6%
33 | CCc1cc(C(=O)c2ccc(OC)cc2)c(N)s1 | -12.7%
34 | COc1ccccc1-n1cc([C@@H]2C[C@H]3CN(c4ccccc4)C(=O)[C@]34CCCN24)cn1 | -17.1%
35 | NC(=S)N=Nc1c(O)n(CC(=O)Nc2ccccc2)c2ccccc12 | 16.4%
36 | Cc1cc(OCC(=O)NNC(=O)CCc2ccccc2)ccc1Br | 17.6%
37 | COCCNC(=O)CN1CCN(S(=O)(=O)c2ccc3c(c2)CCCC3)CC1 | -7.28%
38 | CCCCC(=O)NC(c1ccco1)c1c(O)ccc2ccccc12 (stereo not drawn) | -2.6%
39 | COc1ccc(/C=N/NC(=O)CC(=O)NCc2cccnc2)c(OC)c1 | 4.71%
40 | Cc1c(Cl)c([N+](=O)[O-])nn1CCCC(=O)Nc1cccnc1 | -2.96%
41 | COc1ccc(N(CC(=O)Nc2ccccc2C(=O)N2CCOCC2)S(=O)(=O)c2ccc(F)cc2)cc1 | -44.6%
42 | Cn1cccc1/C=C1\SC(=O)N(c2ccc(O)cc2)C1=O | 0.777%
43 | C[C@H]1CCC[C@H](O)CCCCCc2cc(O)cc(O)c2C(=O)O1 | -51%
44 | CCOC(=O)c1n[nH]n(-c2cc(Cl)cc(Cl)c2)c1=O | 25.7%

Row | SMILES | hERG current change (%, negative = inhibition) at 10uM
45 | CC(=O)Nc1cccc(NC(=O)c2ccco2)c1 | -4.69%
46 | CC(=O)c1ccc(N2CCN(C(=O)COc3ccccc3F)CC2)c(F)c1 | -39.7%
47 | Cc1ccc(/C=N/NC(=O)CN2CCN(S(=O)(=O)c3ccc(Br)cc3)CC2)s1 | -58.9%
48 | CC[N+]12CCC(CC1)C(=C(c1ccccc1)c1ccccc1)C2.[Br-] | -73.6%
49 | Cc1onc(-c2ccccc2)c1C(=O)NNC(=S)NC(=O)/C=C/c1ccccc1 | 16.2%
50 | CC(=O)N1CCc2cc(S(=O)(=O)CCC(=O)NCc3ccc(F)cc3)ccc21 | -13.8%
51 | CCCCN(CCCC)C(=O)c1sc2nc(N3CCOCC3)c3c(c2c1N)CCCC3 | 9%
52 | CCCCn1nnnc1SCC(=O)N(CC)CC | 10.4%
53 | Cc1nn(Cc2ccc(C(=O)N3N=C(C(F)F)CC3(O)C(F)F)cc2)c(C)c1[N+](=O)[O-] (stereo not drawn) | -62.9%
54 | CC(=O)N1C(Nc2ccc(Cl)cc2)CCN1c1ccccc1 (stereo not drawn) | 9.96%
55 | COc1ccc2cc(C(c3nnnn3C3CCCC3)N3CCOCC3)c3nnnn3c2c1 (stereo not drawn) | -51.7%
56 | O=C(NNC(=O)C1COc2ccccc2O1)c1ccccc1 (stereo not drawn) | -1.85%
57 | CCCNC(=O)C1(CC2CC(c3ccccc3)=NO2)CCN(C(=O)c2ccccc2)CC1 (stereo not drawn) | -68.9%
58 | Cc1ccc(OCCCCN2CCCC(C)C2)c([N+](=O)[O-])c1.O=C(O)C(=O)O (stereo not drawn) | -69%
59 | CSc1ccc(/C=C(\C#N)C(=O)NC2CCCCC2C)cc1 (stereo not drawn) | -21.7%
60 | CSc1ccc(C(=O)NCC(c2ccco2)N(C)C)cc1[N+](=O)[O-] (stereo not drawn) | 17.8%
61 | Cc1cc2oc3ccc(NCCCn4ccnc4)cc3c(=O)c2cc1C | 6.32%
62 | O=C(c1ccc(Br)o1)N1CCN(C/C=C/c2ccccc2)CC1 | -61.8%
63 | CCOC(=O)C1CCN(c2ncnc3c2cnn3-c2ccc(OC)cc2)CC1 | -16.2%
64 | CCN1C(=O)/C(=C\c2ccco2)C(C(=O)OC)=C1C | 10.4%
65 | CCCN1CNC(=S)N(c2cccc(C)c2)C1 | 17%
66 | COc1cccc(-n2nnc(S(=O)(=O)c3ccc(C)cc3)c2N)c1 | 10.5%

Row | SMILES | hERG current change (%, negative = inhibition) at 10uM
67 | CCC(C)NC(=O)C1CCN(c2nc(OC)nc(OC)n2)CC1 (stereo not drawn) | -4.66%
68 | O=c1c2ccccc2nc(SCCN2CCCCC2)n1CCc1ccccc1 | -71.7%
69 | COc1cccc(CN(C)C(=O)CSCC(=O)Nc2ccc(C)cc2)c1OC | -12.9%
70 | CCSc1nnc(NC(=O)[C@@H](NC(=O)c2ccccc2F)C(C)C)s1 | -8.27%
71 | CN(Cc1ccccc1)C(=O)c1oc(=O)c2ccccc2c1-c1ccccc1 | -13.1%
72 | CC(=O)Nc1ccc(S(=O)(=O)N2CCC(c3nnc(-c4ccc(C)cc4)o3)CC2)cc1 | -51.1%
73 | C/C=C/c1ccc(OCCOc2cccc3cccnc23)c(OC)c1 | 20.3%
74 | CCOC(=O)C1=C(C)OC(N)=C(C#N)C1c1cc(OC)c2c(c1)OCO2 (stereo not drawn) | -20.6%
75 | CCCN1C2=NCCN2c2cc(C)c(C)cc21.Cl | -30.7%
76 | Fc1ccc(CNCc2ccc(Br)cc2)cc1 | -28.5%
77 | CC/C(=N\Nc1ccc([N+](=O)[O-])cc1[N+](=O)[O-])c1ccc(O)cc1 | 21.7%
78 | O=C(CN1C(=O)C2CC=CCC2C1=O)NCC1COc2ccccc2O1 (stereo not drawn) | 1.42%
79 | C[C@@H](C(=O)NCc1ccc(S(C)(=O)=O)cc1)[C@H]1C[C@]1(C)[C@H](NC(=O)OCc1ccccc1)c1ccccc1 | -35.4%
80 | c1ccc(-c2nc(CSc3nnc(-c4cccs4)o3)cs2)cc1 | -9.61%
81 | CCCCCNC(=O)c1cccc(S(=O)(=O)N2CC3(C)CC2CC(C)(C)C3)c1 (stereo not drawn) | -1.24%
82 | CC(CSc1nnnn1-c1ccccc1)Cn1c(N2CCN(C)CC2)nc2c1c(=O)[nH]c(=O)n2C (stereo not drawn) | -43.6%
83 | O=C(c1ccc2ccccc2c1)N1CCCC1 | 19.2%
84 | O=C(Nc1ncc(Cc2ccccc2)s1)C1COc2ccccc2O1 (stereo not drawn) | -0.581%
85 | CCc1ccc(N(C(C)=O)C2C=CS(=O)(=O)C2)cc1 (stereo not drawn) | -6.3%
86 | OCCCc1cn(CC2CCCCC2)nn1 | 2.61%
87 | CCC(=O)N1CCc2cc(Br)cc(S(=O)(=O)N3CCCCC3CC)c21 (stereo not drawn) | 0.791%

— article PMC4336329 (PLoS ONE, 2015)
